Experimental data published in PubChem BioAssay AID1159580 (chemical genetic matrix, 2015).
About 2,000 (36%) of roughly 5,500 compounds were called active. Inconclusive results (about 18%) are left out. No stated cut-off is given here; in the data, active means normalized growth mostly below about 0.91 (no sharp cut-off); inconclusive means no clear call, values can overlap the other calls; inactive means mostly above about 0.92. The list shows a part of the results.

Assay: chemical genetic growth profiling, strain panel (AID 1159580);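 further: tested at 20 µM; growth read once vehicle control cultures reached saturation at 30 °C; 1 = growth at the plate median or of vehicle wells; lower values mean less growth of the strain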
Conditions: growth OD

Measured: normalized growth

CC(=O)OCC(=O)[C@@]1(O)CCC2C3CCC4=CC(=O)C=CC4(C)C3[C@@H](O)C[C@@]21C (stereo partly drawn)
inactive: S. cerevisiae deletion strains, locus YKL009W, strain mrt4, hits give low values 1.07 | S. cerevisiae deletion strains, locus YKL068W, hits give low values 1.01 | S. cerevisiae deletion strains, locus YKL085W, strain MDH1 (second series), hits give low values 1.01 | S. cerevisiae deletion strains, locus YKL085W, strain MDH1, hits give low values 1.01 | S. cerevisiae deletion strains, locus YKL160W, strain elf1, hits give low values 0.973 | S. cerevisiae deletion strains, locus YKL190W, strain CNB1, hits give low values 1.02 | S. cerevisiae deletion strains, locus YKR001C, strain vps1, hits give low values 1.02 | S. cerevisiae deletion strains, locus YKR026C, strain gcn3, hits give low values 0.985 | S. cerevisiae deletion strains, locus YKR091W, strain srl3, hits give low values 1 | S. cerevisiae deletion strains, locus YLL001W, strain dnm1, hits give low values 0.953 | S. cerevisiae deletion strains, locus YLL026W, hits give low values 0.99 | S. cerevisiae deletion strains, locus YLL041C, strain sdh2, hits give low values 0.998 | S. cerevisiae deletion strains, locus YLR027C, strain aat2, hits give low values 0.991 | S. cerevisiae deletion strains, locus YLR039C, strain RIC1, hits give low values 1.04 | S. cerevisiae deletion strains, locus YLR058C, strain SHM2, hits give low values 0.998 | S. cerevisiae deletion strains, locus YLR102C, strain apc9, hits give low values 1.01 | S. cerevisiae deletion strains, locus YLR113W, strain HOG1, hits give low values 0.999 | S. cerevisiae deletion strains, locus YLR221C, strain rsa3, hits give low values 1.01 | S. cerevisiae deletion strains, locus YLR258W, strain gsy2, hits give low values 1 | S. cerevisiae deletion strains, locus YLR262C, strain YPT6 (second series), hits give low values 0.967 | S. cerevisiae deletion strains, locus YLR262C, strain YPT6, hits give low values 1.04 | S. cerevisiae deletion strains, locus YLR268W, strain sec22, hits give low values 1.03 | S. cerevisiae deletion strains, locus YLR320W, strain mms22, hits give low values 0.982 | S. cerevisiae deletion strains, locus YLR330W, strain CHS5, hits give low values 1.01 | S. cerevisiae deletion strains, locus YLR342W, strain FKS1 (second series), hits give low values 1.02 | S. cerevisiae deletion strains, locus YLR342W, strain FKS1, hits give low values 0.992 | S. cerevisiae deletion strains, locus YLR357W, strain rsc2, hits give low values 0.997 | S. cerevisiae deletion strains, locus YLR370C, strain arc18, hits give low values 0.984 | S. cerevisiae deletion strains, locus YLR371W, strain rom2, hits give low values 1.02 | S. cerevisiae deletion strains, locus YLR384C, strain iki3, hits give low values 0.973 | S. cerevisiae deletion strains, locus YLR418C, strain cdc73, hits give low values 1.02 | S. cerevisiae deletion strains, locus YML016C, strain PPZ1, hits give low values 1.01 | S. cerevisiae deletion strains, locus YML032C, strain rad52, hits give low values 1.03 | S. cerevisiae deletion strains, locus YML120C, strain ndi1, hits give low values 0.995 | S. cerevisiae deletion strains, locus YML124C, strain tub3, hits give low values 1.02 | S. cerevisiae deletion strains, locus YMR058W, strain fet3, hits give low values 0.992 | S. cerevisiae deletion strains, locus YMR078C, strain ctf18, hits give low values 1.01 | S. cerevisiae deletion strains, locus YMR125W, strain sto1, hits give low values 1 | S. cerevisiae deletion strains, locus YMR129W, hits give low values 0.993 | S. cerevisiae deletion strains, locus YMR205C, strain PFK2, hits give low values 0.99 | S. cerevisiae deletion strains, locus YMR223W, strain ubp8, hits give low values 1.02 | S. cerevisiae deletion strains, locus YMR231W, strain pep5, hits give low values 0.992 | S. cerevisiae deletion strains, locus YMR263W, strain SAP30, hits give low values 1 | S. cerevisiae deletion strains, locus YMR307W, strain GAS1, hits give low values 1.02 | S. cerevisiae deletion strains, locus YNL067W, strain RPL9B, hits give low values 1 | S. cerevisiae deletion strains, locus YNL071W, strain lat1, hits give low values 1.01 | S. cerevisiae deletion strains, locus YNL128W, strain TEP1, hits give low values 1.01 | S. cerevisiae deletion strains, locus YNL153C, strain GIM3, hits give low values 1 | S. cerevisiae deletion strains, locus YNL183C, strain NPR1, hits give low values 0.959 | S. cerevisiae deletion strains, locus YNL209W, strain ssb2, hits give low values 1 | S. cerevisiae deletion strains, locus YNL233W, strain BNI4, hits give low values 1.02 | S. cerevisiae deletion strains, locus YNL248C, strain rpa49, hits give low values 0.989 | S. cerevisiae deletion strains, locus YNL250W, strain rad50, hits give low values 1.01 | S. cerevisiae deletion strains, locus YNL271C, strain bni1, hits give low values 1.02 | S. cerevisiae deletion strains, locus YNL298W, strain CLA4, hits give low values 1.02 | S. cerevisiae deletion strains, locus YNL307C, strain MCK1, hits give low values 1.02 | S. cerevisiae deletion strains, locus YNL322C, strain KRE1 (second series), hits give low values 0.992 | S. cerevisiae deletion strains, locus YNR049C, strain mso1, hits give low values 0.997 | S. cerevisiae deletion strains, locus YNR052C, strain pop2, hits give low values 1.01 | S. cerevisiae deletion strains, locus YOL006C, strain TOP1, hits give low values 1.06 | S. cerevisiae deletion strains, locus YOL012C, strain htz1 0.982 | S. cerevisiae deletion strains, locus YOL147C, strain pex11, hits give low values 1.01 | S. cerevisiae deletion strains, locus YOR001W, strain rrp6, hits give low values 0.98 | S. cerevisiae deletion strains, locus YOR061W, strain CKA2, hits give low values 1.01 | S. cerevisiae deletion strains, locus YOR069W, strain VPS5, hits give low values 1 | S. cerevisiae deletion strains, locus YOR070C, strain gyp1, hits give low values 0.999 | S. cerevisiae deletion strains, locus YOR080W, strain dia2, hits give low values 0.984 | S. cerevisiae deletion strains, locus YOR083W, strain WHI5, hits give low values 0.965 | S. cerevisiae deletion strains, locus YOR106W, strain vam3, hits give low values 0.973 | S. cerevisiae deletion strains, locus YOR136W, strain idh2, hits give low values 1.02 | S. cerevisiae deletion strains, locus YOR144C, strain elg1, hits give low values 1.02 | S. cerevisiae deletion strains, locus YOR184W, strain ser1, hits give low values 1.01 | S. cerevisiae deletion strains, locus YOR231W, strain MKK1, hits give low values 0.999 | S. cerevisiae deletion strains, locus YOR265W, strain rbl2, hits give low values 1 | S. cerevisiae deletion strains, locus YOR270C, strain vph1, hits give low values 1.01 | S. cerevisiae deletion strains, locus YOR290C, strain snf2, hits give low values 1.01 | S. cerevisiae deletion strains, locus YOR316C, strain cot1, hits give low values 1.02 | S. cerevisiae deletion strains, locus YPL051W, strain arl3, hits give low values 0.986 | S. cerevisiae deletion strains, locus YPL078C, strain atp4, hits give low values 0.97 | S. cerevisiae deletion strains, locus YPL106C, strain sse1, hits give low values 1.01 | S. cerevisiae deletion strains, locus YPL240C, strain hsp82, hits give low values 0.98 | S. cerevisiae deletion strains, locus YPL256C, strain CLN2, hits give low values 0.96 | S. cerevisiae deletion strains, locus YPR119W, strain clb2, hits give low values 1.01 | S. cerevisiae deletion strains, locus YPR141C, strain kar3, hits give low values 1.02 | S. cerevisiae deletion strains, locus YPR163C, strain tif3, hits give low values 1.02 | S. cerevisiae deletion strains, locus YPR167C, strain met16, hits give low values 1.02 | S. cerevisiae deletion strains, strain wtn01, hits give low values 1.01 | S. cerevisiae strains, strain wild type, hits give low values 1
